According to PubChem BioAssay (NCI):
This is part of a sample that, as a whole, favours compounds with a hit. Of some 79,000 tested, about 15% had one in any assay. Values without a mark were called inactive. Activity calls are given as the source filed them. Cut-off read from the data, not from the text of the source: active = growth inhibition above about 70%; inactive = the rest. Where a SMILES comes first, the peptide text is derived from it. The star is where a group is joined. Boc = CC(C)(C)OC(=O)*

Legend:
[1] = NCI Yeast Anticancer Drug Screen. Data for the rad50 strain (AID 155);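 note: 0% = growth of vehicle-only cultures of the same strain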; conditions: S. cerevisiae rad50 strain growth inhibition; at 50.0 µM; hits give high values
In short: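 A DNA repair-deficient yeast mutant serves as the test organism; compound-induced growth inhibition is calculated against vehicle-treated cells.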

[2] = NCI Yeast Anticancer Drug Screen. Data for the mec2-1 strain (AID 157); conditions: S. cerevisiae mec2-1 strain, at 50.0 µM, hits give high values
In short: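 Using mec2-1 yeast: add compound, measure growth, express inhibition versus vehicle-treated cultures.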

[3] = NCI Yeast Anticancer Drug Screen. Data for the sgs1 mgt1 strain (AID 161);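 note: 0% = growth of cultures given vehicle only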; conditions: S. cerevisiae sgs1 mgt1 strain, at 50.0 µM, hits give high values
In short: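 Percent growth inhibition was derived by comparing compound-exposed mutant yeast with vehicle-exposed cultures. The strain carries alterations in DNA damage repair.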

[4] = NCI Yeast Anticancer Drug Screen. Data for the cln2 rad14 strain (AID 165);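 note: 0% = growth equal to vehicle treated cultures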; conditions: S. cerevisiae cln2 rad14 strain, at 50.0 µM, hits give high values
In short: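 Yeast strain cln2 rad14, bearing defects in cell cycle control and DNA repair, serves as the test system; values reflect growth inhibition compared with vehicle.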

[5] = NCI Yeast Anticancer Drug Screen. Data for the bub3 strain (AID 167); conditions: S. cerevisiae bub3 mutant strain, at 50.0 µM, hits give high values
In short: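 Inhibition values come from growth of compound-treated mutant yeast normalised to vehicle-treated controls.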

[6] = NCI Yeast Anticancer Drug Screen. Data for the mlh1 rad18 strain (AID 175); conditions: S. cerevisiae mlh1 rad18 strain growth inhibition; at 50.0 µM; hits give high values
In short: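 Steps: expose repair-defective yeast to compound; measure growth; express inhibition against vehicle-treated controls.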

SMILES | growth inhibition [1] | growth inhibition [2] | growth inhibition [3] | growth inhibition [4] | growth inhibition [5] | growth inhibition [6]
Nc1nc2nsnc2nc1N | 1.9% | 12.3% | 13.6% | -57.9% | 1.2% | 23.9%
CC(=O)Oc1cccc2c(/C=N/NC(N)=S)ncc(C)c12 | 87.6% (active) | 78.3% (active) | 86.7% (active) | 83.5% (active) | 84.6% (active) | 90.3% (active)
CCCCCCCCCC[C@@H](OC(C)=O)[C@@H]1CC[C@@H]([C@@H]2CC[C@@H]([C@@H](O)CC#C/C=C/CCCCCCC[C@@]3(Sc4ccccc4)C[C@H](C)OC3=O)O2)O1 | -27.9% | -8.2% | -16.1% | 4.25% | -15.3% | -12.1%
CCOC(=O)C(Cl)(NC(=O)c1ccc(F)cc1)C(F)(F)F (stereo not given) | -6.25% | 6.7% | -18.5% | 7.3% | -12.9% | -18.1%
S=C(Cc1cccc2ccccc12)N1CCN(c2ccc(Cl)cc2)CC1 | -17% | -2.3% | -16% | -7.9% | -9.95% | -0.55%
CCC[N+]1([O-])CCOCC1 | -8.2% | -1.8% | -5.55% | 26.4% | 14.3% | -18.1%
Cc1cc(Cc2cc(Cc3cc(C)cc(C(C)(C)C)c3O)c(C)cc2C)c(O)c(C(C)(C)C)c1 | 50.4% | 18.4% | 13.3% | -1.75% | -23.4% | 38.5%
CCCCCCCCCCCCCCCC(C)O (stereo not given) | -45.8% | -35.8% | -20.1% | -35.6% | -43.5% | -34.8%
O=CSC(=Nc1ccc(Cl)cc1)NC(=O)COc1ccc(Cl)cc1 | 5.05% | -21.4% | 58.9% | -22.4% | 33.3% | 12.3%
COc1cc2c3c(c1OC)-c1[nH]c4ccccc4c1C1CCCN(CC2)C31 (stereo not given) | -54.9% | -19.9% | -20.4% | -29.9% | -16.4% | -11.7%
COC(=O)CCCC(Sc1ccccc1)C(=O)OC (stereo not given) | 3.7% | 0.6% | 15.7% | -7.4% | 7.85% | 6.75%
CN(C)C(=O)C(c1ccccc1)P(=O)(c1ccccc1)c1ccccc1 (stereo not given) | -7.9% | -12.1% | -0.9% | -26.6% | -21.2% | -5.25%
NS(=O)(=O)c1ccc(NC(=O)C2C(=O)N(c3ccc(S(N)(=O)=O)cc3)C(=O)/C2=N/O)cc1 (stereo not given) | 9.55% | 0.25% | 9.8% | -26.4% | 2% | 33.1%
COC(=O)/C(C)=C/C=C/C(OC)C(OC(N)=O)/C(C)=C/C(C)C(O)C(CC(C)CC1=C(OC)C(=O)C=C(N)C1=O)OC (stereo not given) | 5.85% | 24.8% | 17% | 9.3% | 2.85% | 13.8%
COc1cccc(NC(=O)CC(=O)N2N=C(C)C(N=Nc3ccc(S(=O)(=O)c4ccc(N=NC5C(=O)N(C(=O)CC(=O)Nc6cccc(OC)c6)N=C5C)cc4)cc3)C2=O)c1 (stereo not given) | 27.4% | 15.8% | 8.9% | -16.4% | -2% | 29.1%
CCOC(=O)C1=C(c2ccccc2)NC(c2ccccc2)=C(C(=O)OCC)c2c1c(=O)cc[nH]c2=O | -19.6% | 1.45% | 18.1% | 18.2% | -9.9% | 2.35%
Cc1cc(C)cc(N=Nc2c(N)nc(N)[nH]c2=O)c1 | 4.85% | -10.7% | -49.9% | -11.2% | -3.2% | -7.3%
COc1ccc(OCc2nc3cc(C(F)(F)F)ccc3nc2-c2ccccc2)cc1 | -2.65% | 3.45% | 11.2% | 5.2% | 25.9% | -70.4%
O=P(c1ccccc1)(c1ccccc1)C(O)c1cccs1 (stereo not given) | 12.8% | 2% | 17.6% | 15.5% | 24.9% | 18.8%
COc1cc([C@@H]2C3C(=O)c4ccccc4C3[C@@H](c3cc(OC)c(OC)c(OC)c3)C23Cc2ccccc2C3=O)cc(OC)c1OC (stereo not given in full) | -6.5% | -0.95% | -11.2% | 4.55% | 23.4% | 16%

SMILES | growth inhibition [1] | growth inhibition [2] | growth inhibition [3] | growth inhibition [4] | growth inhibition [5] | growth inhibition [6]
N#C/C(=C\N1CC(=O)NC1=S)C(N)=O | -79.8% | -12.6% | -30.9% | -22.1% | -23.2% | -69.5%
COC(=O)C(Cc1c[nH]c2ccccc12)NC(=O)C(Cc1c[nH]c2ccccc12)NC(=O)C(Cc1c[nH]c2ccccc12)NC(=O)C(Cc1c[nH]c2ccccc12)NC(=O)OC(C)(C)C (stereo not given) (Boc-WWWW-OMe; configuration not given here) | 3.35% | -4.65% | -2.05% | 23.4% | 4.65% | 6.2%
CCOc1ccc(S(=O)(=O)OCC)cc1 | -15.6% | -14% | -25.2% | 1.35% | -8.45% | -19.6%
CCCCCCOC(=O)/C=C1/OC(=O)c2ccccc21 | -12.2% | -15.5% | 2.15% | -60.5% | 11.4% | -16.4%
COc1ccc(/C=C/C(=O)c2ccc(F)cc2)cc1 | 8.85% | -16.4% | -12.4% | -35.4% | -6.5% | 10.2%
O=C1OCC/C1=C\c1cccc2ccccc12 | 5.2% | 2.4% | -3.45% | 12.5% | -5% | 6.35%
C=CCCCCCCCCC(=O)NCc1ccncc1 | 56.2% | 29.2% | 59.5% | 50.4% | 41.7% | 86.7% (active)
O=c1cc(-c2ccccc2Cl)[nH]c2cc3c(cc12)OCO3 | 14.1% | -26.3% | 21.9% | -6.95% | 12.6% | -39.8%
O=C(Nc1ccc(O)cc1)c1ccccc1O | 31.6% | -20.4% | 14.3% | -5.95% | 15.4% | 1.25%
CCc1nnc(CC)n1NCCCC(=O)O | 26.3% | 24.2% | 20.8% | 18.2% | 24.9% | 15.7%
CC1(C)C=C(C(Cl)c2ccccc2)C(=O)c2ccccc21 (stereo not given) | -1% | 6.6% | 0% | -4.6% | -3.7% | -7.15%
O=c1cccc2c3ccccc3ccn12 | 22.9% | 7% | 15.3% | 12.3% | 15.3% | 13.5%
[CH3][Sn]([CH3])([O]C(=O)c1ccc2c(c1)OCO2)[O]C(=O)c1ccc2c(c1)OCO2 | -0.15% | -3.25% | -11% | -12.7% | -9.7% | -9.9%
CCCCN(CCCC)CC(O)c1cccc2c1cc(Cl)c1ccccc12 (stereo not given) | 99.2% (active) | 99.6% (active) | 99.5% (active) | 98.5% (active) | 98.5% (active) | 99.3% (active)
Cc1ccc(C(c2ccccc2)C(CC(=O)O)CC(=O)O)cc1 (stereo not given) | 1.2% | 20% | 15% | 6.45% | 5.2% | 15.9%
CC(C)(C)OC(=O)NCCCCC(NC(=O)OC(C)(C)C)C(=O)O (stereo not given) | 3.65% | 8.55% | 9.7% | 2.8% | 5.95% | -8.65%
OC(c1ccc(Cl)cc1)c1nc2ccccc2[nH]1 (stereo not given) | 40.8% | 18.4% | 35.5% | 15.9% | 19.1% | 33.5%
CCOc1cc(F)cc([N+](=O)[O-])c1 | -11.6% | 5.3% | -20.9% | -14.9% | 19.1% | 5.7%
CN(C)C=NCCN1CCOCC1 | 9.3% | 15.1% | 26.8% | 5.55% | -7.1% | -47.6%
CC(C)(C)c1ccc(SC(=O)NCCCl)cc1 | -1.55% | 23.9% | 14.2% | -31.1% | -5.4% | -11.2%
